# Compound activity deposited in PubChem BioAssay by National Center for Advancing Translational Sciences (NCATS).
# L3MBTL1 block: L3MBTL1 (human) inhibition | Q9Y468 | AlphaScreen L3MBTL1–H3K9me1 peptide binding | Potency, µM (doses to about 57.1 µM), for inactives: at the top dose activity, negative = inhibition, actives largely listed as inhibitors | 230,000 compounds, 0.66% hits; also: % is scaled to controls: 0 for no effect and ±100 for the full control effect; nearly all actives have a fitted effect of over 60% in size
#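 First, the protein-peptide complex forms for 30 min at room temperature (L3MBTL1 50 nM, biotinylated H3K9me1 peptide 75 nM). Next, compounds are pin-transferred and incubated 30 min. Finally, AlphaScreen beads are added and read after 30 min.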
# Pol beta inh: DNA polymerase beta (human) inhibition. 340,000 compounds, 1.3% hits. P06746. Pol beta primer extension/strand displacement, fluorescence kinetic. Potency, µM (titrated, usually from 114 µM), for inactives: at the highest dose activity change, negative = inhibition, most hits filed as inhibitors; also: % is scaled to controls: 0 for no effect and ±100 for the full control effect
#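 Pol beta (10 nM) was preincubated with compound for 15 min at room temperature. The reaction was then started with 50 nM substrate and read immediately and after a further 10 min at room temperature.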
# Pol kappa inh-1: inhibitors of human DNA polymerase kappa | Q9UBT6 | purified Pol kappa, fluorescent DNA synthesis assay, 10 min | Potency, µM (titrated, usually from 107 µM), inactives show top-dose activity, negative = inhibition, hits mostly inhibitors | 400,000 compounds, 0.53% hits; also: % is scaled to controls: 0 for no effect and ±100 for the full control effect
#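 Activity was followed as the change in fluorescence between reads at 0 and 10 min after starting the reaction with 50 nM substrate. Beforehand, 10 nM polymerase had been preincubated with compound for 15 min at room temperature.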
# Pol iota inh: blocks human DNA polymerase iota activity; Potency, µM (top dose mostly 115 µM), inactives show top-dose activity, negative = inhibition, usual class: inhibitors; 390,000 compounds, 1% hits; Pol iota fluorescent replication assay, 10 min
#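 Fluorescent replication assay read twice, at 0 min and 10 min after adding 50 nM (final) substrate. Enzyme (10 nM) and compounds were first incubated 15 min at room temperature; enzyme-free buffer wells were negative controls.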
# Pol eta inh-1: inhibitors of human DNA polymerase eta. Q9Y253. recombinant Pol eta, fluorescent DNA replication assay. Potency, µM (series often up to 114 µM), for the others: at the top dose activity change, negative = inhibition, actives largely listed as inhibitors. 390,000 compounds, 1.2% hits. AID 588591; also: % is scaled to controls: 0 for no effect and ±100 for the full control effect
# Target sequence (Q9Y253 whole entry, looked up): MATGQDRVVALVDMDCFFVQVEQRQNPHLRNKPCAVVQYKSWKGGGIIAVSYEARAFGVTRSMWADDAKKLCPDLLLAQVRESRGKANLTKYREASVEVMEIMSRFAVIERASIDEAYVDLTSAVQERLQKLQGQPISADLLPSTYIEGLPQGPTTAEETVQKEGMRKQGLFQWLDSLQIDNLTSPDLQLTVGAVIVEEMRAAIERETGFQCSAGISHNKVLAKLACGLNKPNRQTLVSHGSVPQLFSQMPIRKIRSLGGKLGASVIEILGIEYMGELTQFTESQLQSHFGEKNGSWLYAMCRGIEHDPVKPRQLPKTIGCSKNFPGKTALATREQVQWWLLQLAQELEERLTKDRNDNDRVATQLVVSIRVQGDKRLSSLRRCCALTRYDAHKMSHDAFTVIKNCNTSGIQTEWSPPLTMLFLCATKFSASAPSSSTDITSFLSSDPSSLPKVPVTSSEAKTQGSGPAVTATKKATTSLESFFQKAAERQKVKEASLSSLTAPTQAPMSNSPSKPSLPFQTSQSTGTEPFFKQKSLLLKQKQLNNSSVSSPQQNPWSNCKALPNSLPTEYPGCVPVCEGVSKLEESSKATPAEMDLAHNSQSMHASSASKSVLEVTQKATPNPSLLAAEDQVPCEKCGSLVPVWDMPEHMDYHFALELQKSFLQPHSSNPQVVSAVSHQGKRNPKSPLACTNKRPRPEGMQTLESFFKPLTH
#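 Pol eta at 10 nM preincubated with compounds 15 min at room temperature; reaction started with fluorescent substrate (50 nM final) and read kinetically at 0 and 10 min.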
# HEK293 viability: counter-screen for GALK inhibitors: HEK293 cell cytotoxicity | AID 2547 | HEK-293 viability, ATP luminescence (CellTiter-Glo), 24/48 h | 170 compounds, 10% hits | shares compounds with Pol eta inh-1 | Potency, µM (series often up to 46.1 µM), without a hit: at the highest dose activity change, negative = cytotoxicity, actives largely listed as inhibitors; also: % is scaled to controls: 0 for no effect and ±100 for the full control effect
# Pol kappa inh-2: confirmation of human DNA polymerase kappa inhibitors | shares compounds with Pol eta inh-1 | purified Pol-kappa, fluorescent strand-displacement substrate | Potency, µM, hits mostly inhibitors | 920 compounds, 76% hits
# Pol eta inh-2: Pol eta (human) inhibition, cherry-pick confirmation | shares compounds with Pol eta inh-1 | Pol eta primer extension, TAMRA/BHQ fluorescence, 10 min | Potency, µM, hits mostly inhibitors | 2,600 compounds, 64% hits
# Starred values were filed as active, the others as inactive; ? = inconclusive; / = not tested or not shown; ! = repeats disagree; [ ] = another dose, or the depositor's remark. Sampled rows, rich in hits. Any-hit rate of the full collection: about 2.4%. Calls follow the shape of the dose curve; as a rule, active = well fitted curve in the direction sought with a large enough effect; inconclusive = small, poorly fitted or top-dose-only effect, or another doubt; inactive = no such curve, though single readings can be large; an effect the other way counts as inactive or inconclusive. Potency is read from the fitted curve at half-maximal effect.
SMILES,L3MBTL1 block,Pol beta inh,Pol kappa inh-1,Pol iota inh,Pol eta inh-1,Pol eta inh-2,others
O=c1c2ccccc2c(C=NCc2ccccn2)c(O)n1-c1ccccc1,3%,2%,4%,-10%,-7%,/,
CN=c1scc(-c2cccs2)n1/N=C/c1ccc(O)c(O)c1O,14µM*,2.8µM*,?,?,?,76*,
CC1=N/C(=C/c2ccco2)C(=O)O1,/,10µM*,50µM*,?,10µM*,30*,
O=C1Nc2ccccc2C1=Nc1cccc([N+](=O)[O-])c1,/,-23%,-10%,?,-3%,/,
CC1(C)OC(C)(C)/C(=C/Nc2ccc(O)cc2)C1=O,?,?,-28%,?,18µM*,?,Pol kappa inh-2=?
Cc1ccc(C)n1NC(=O)c1ccco1,-3%,?,-20%,?,3%,/,
CN(C)/[N+]([O-])=N/Oc1ccc([N+](=O)[O-])cc1[N+](=O)[O-],/,/,-22%,?,/,/,
O=C1CCC[C@@H]2C[C@@]3(C[C@@H]4CCN1[C@H]24)Nc1cc([N+](=O)[O-])ccc1NC3=NCc1ccccc1,/,/,-13%,1%,/,/,
Cc1ccccc1OCCC(=O)OCC(=O)N1c2ccccc2NC(=O)C1(C)C,-12%,/,-14%,?,?,/,
Cc1cc(C=C2C(=O)CCCC2=O)c(C)n1-c1ccccc1,?,?,?,18µM*,18µM*,76*,
CCOc1cc(/C=C(\C#N)C(=O)Nc2cccc(C(=O)O)c2)ccc1OCc1ccccc1Cl,/,-2%,0%,?,56µM*,?,
O=C1/C(=C/C=C/c2ccco2)SC(=S)N1c1ccc(O)cc1,4.5µM*,3.2µM*,7.9µM*,?,3.5µM*,60*,
NCc1nc2cccnc2n1Cc1ccccc1Cl,/,8%,?,?,-6%,/,
Cc1cc(-c2n[nH]c(=S)n2/N=C/C=C/c2ccco2)n[nH]1,-21%,40µM*,89µM*,18µM*,45µM*,?,
C/C(N)=C(/C#N)C(=O)CN1C(=O)NC(Cc2c[nH]c3ccccc23)C1=O (configuration not stated),/,28µM*,?,?,32µM*,?,
O=C(N/N=C1/C(=O)c2cccc3cccc1c23)c1ccc(Cl)cc1,/,?,-42%,49%,8.9µM*,?,
O=C(O)CSc1ncnc2c1oc1ccccc12,-1%,9%,-16%,-1%,0%,/,
NC(=O)CC(NC(=O)Cc1ccc(Br)cc1)c1ccc(NC2CCCC2)c([N+](=O)[O-])c1 (configuration not stated),/,16%,-7%,-4%,-2%,/,
O=C(Oc1c(CN2CCOCC2)cc(Cl)c2cccnc12)c1ccccc1,/,7%,-3%,45%,-22%,/,
C[C@@H](C(=O)Nc1nc(-c2ccccn2)cs1)N1C(=O)C2CCCCC2C1=O (some centres not stated),/,13µM*,-15%,7.1µM*,13µM*,?,
COc1ccc2c(c1)CCO[C@]21O[C@H](CCO)C[C@H](O)[C@H]1O,/,/,/,/,-4%,/,
O=C(COC(=O)CNC(=O)c1ccccc1)Nc1ccccc1Cl,5%,7%,-22%,17%,-1%,/,
C/C(CCC(=O)O)=N/Nc1ccc([N+](=O)[O-])cc1[N+](=O)[O-],-6%,14%,-4%,29%,-3%,/,
CC(=O)NCCNC(=O)CCCc1nnc2n(C)c(=O)c3sccc3n12,/,6%,-2%,4%,-16%,/,
O=C(CN1C(=O)C2CCCCN2c2ccc(C(=O)N3CCCC3)cc21)NCc1ccccc1F (configuration not stated),/,5%,-6%[60.1 µM],25%,-12%,/,
SMILES,L3MBTL1 block,Pol beta inh,Pol kappa inh-1,Pol iota inh,Pol eta inh-1,Pol eta inh-2,others
N=C1S/C(=C\c2ccc(-c3cccc(Cl)c3)o2)C(=O)N1c1nccs1,?,8.9µM*,-43%,?,10µM*,?,Pol kappa inh-2=24*
Cc1ccc2c(C)nc(Nc3nc(CSc4nnc(C)s4)cc(=O)[nH]3)nc2c1,-2%,253%,14%,38%,29%,/,
O=C(NC(Cc1ccccc1)C(=O)O)/C(=C/c1ccco1)NC(=O)c1cccc(Br)c1 (configuration not stated),?,?,?,?,20µM*,54*,Pol kappa inh-2=19*
Cc1oc(C(=O)O)cc1CSCc1ccoc1C(=O)O,?,-16%,?,?,3.2µM*,30*,
Cc1ccc(CN2CCSc3ccc(C(=O)N4CCN(c5cc(C)ccc5C)CC4)cc32)cc1,/,13%,-12%,-5%,-20%,/,
O=C(Nc1ccc(S(=O)(=O)Nc2ncccn2)cc1)C12CC3CC(CC(Cl)(C3)C1)C2,-10%,/,?,?,18µM*,30*,Pol kappa inh-2=17*
NC(=S)n1[nH]c(-c2ccc([N+](=O)[O-])cc2)c(N=Nc2ccc(O)cc2)c1=O,/,6%,?,?,?,/,
COc1cc(/C=C2\Oc3cc(O)ccc3C2=O)ccc1O,/,?,-29%,?,-13%,/,
O=C(c1ccco1)N1C2C=CC(C2)C1(C(F)(F)F)C(F)(F)F (configuration not stated),-22%,-24%,-18%,?,35µM*,?,
COc1cc(OC)c2c(-c3ccccc3)cc(=O)oc2c1C(CC(=O)N1CCCC1)c1ccc(N(C)C)cc1 (configuration not stated),/,/,-10%,-7%,/,/,
Cn1c(=O)oc2cc(S(=O)(=O)NCCC(=O)Nc3ccc(F)c(Cl)c3)ccc21,/,?,79µM*,79µM*,32µM*,43*,
Cc1csc(N/N=C/c2ccc(O)c([N+](=O)[O-])c2)n1,/,25µM*,22µM*,13µM*,7.1µM*,38*,
COc1cccc(-c2c(-c3cc(OC)cc(OC)c3)n(C)c3ccc(-c4cccc5[nH]ccc45)cc23)c1,-5%,/,-7%,-19%,-5%,/,
O=C1CC(c2ccccc2)CC2=C1C1(CCCCC1)N=C(Nc1nc3ccccc3o1)N2 (configuration not stated),/,/,/,/,/,/,HEK293 viability=-3%
CCOC(=O)/C=C1\SCC(=O)N1CC(=O)Nc1ccc(OC)c(OC)c1,/,1%,-6%,4%,-6%,/,
O=C(O)c1cc(Nc2cc(Cl)c3nonc3c2[N+](=O)[O-])ccc1O,/,-1%,-2%,?,25µM*,48*,Pol kappa inh-2=67*
O=C(N/N=C/c1cc(Br)c(O)c(Br)c1)c1cc2c(ccc3ccccc32)o1,/,?,20µM*,?,18µM*,85*,
